Screening data: PubChem BioAssay, National Center for Advancing Translational Sciences (NCATS)
CHX counter: Cycloheximide Counterscreen for Small Molecule Inhibitors of Shiga Toxin; 12% of 300,000 active; cell reporter, cycloheximide protein synthesis inhibition counterscreen; max response, %; in the data active = max response mostly above about 13%, no sharp cut-off; inactive = mostly below about 14%; also: read at 38.3 µM for the half of the compounds with a filed dose
Shiga inhibitor: A qHTS for Small Molecule Inhibitors of Shiga Toxin; Vero cells, Shiga toxin protein synthesis inhibition reporter; inhibition, % at 38.7 µM; 9.2% of 290,000 active; in the data active = inhibition mostly above about 28%, no sharp cut-off; inactive = mostly below about 43%
Pf growth 96h: Primary qHTS for delayed death inhibitors of the malarial parasite plastid, 96 hour incubation | Potency, µM (titrated, usually from 28.7 µM), hits mostly inhibitors | P. falciparum luciferase reporter growth, 96 h | 6.9% of 320,000 active | AID 504834, 2011
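Infected RBCs, 2% Hct / 0.05% parasitemia final; luciferase-reporter P. falciparum; cpd 96 h, 37 C, 5% CO2; luciferase detection reagent; luminescence.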
Pf growth 48h: Primary qHTS for delayed death inhibitors of the malarial parasite plastid, 48 hour incubation; P. falciparum luciferase growth in erythrocytes, 48 h; 5.9% of 310,000 active; Potency, µM (highest dose often 28.7 µM), actives largely listed as inhibitors
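Cell-based growth assay: transgenic P. falciparum expressing firefly luciferase, cultured in red cells within RPMI 1640 containing 0.5% w/v Albumax, 24 mM bicarbonate and gentamycin. A drop in luciferase activity indicates inhibition.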
HCMV inh: qHTS Assay for inhibitors of the human cytomegalovirus (HCMV) | HFF cells, HCMV-luciferase reporter, 72 h; active compounds read low | 4.5% of 410,000 active | activity change, negative = inhibition, % at 57.5 µM; in the data active = activity change below about -60%; inconclusive = no clear call, values can overlap the other calls; inactive = above about -39%
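Luciferase read-out from HCMV-luciferase-infected HFFs (MOI 1 PFU/cell) 72 h post infection at 37C; compounds added after 16 h cell attachment; activity normalized between buffer-only basal and Salinomycin (10uM) inhibitor controls.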
HCV inhibitor: qHTS Assay for Inhibitors of Hepatitis C Virus (HCV); Huh7.5.1 HCVcc-Cre infection, luciferase reporter, 44 h; Potency, µM (highest dose often 41.8 µM), actives largely listed as inhibitors; 3.4% of 340,000 active; AID 651820, 2012
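After 44 h co-culture of compound, cells and HCVcc-Cre (~0.5 moi), substrate is added for 15 min at room temperature and luciferase measured over 15 sec. Cells were seeded at 1,000/well and pre-cultured 4 h.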
Numbers stand for hits; n = inactive; u = inconclusive; x = no result given; [ ] = dose if it differs, or a comment. Most compounds without a hit are left out; they make up all but 21% or so of the library. Unless noted, calls follow the shape of the dose curve; as a rule, active = well fitted inhibition curve with a large enough effect; inconclusive = small, poorly fitted or top-dose-only effect, or another doubt; inactive = no such curve, though single readings can be large or run the other way.

SMILES	CHX counter	Shiga inhibitor	Pf growth 96h	Pf growth 48h	HCMV inh	HCV inhibitor
Oc1ccc(/C=N/Nc2ccc(Cl)nn2)cc1O	39.2	n	u	n	n	n
Cc1ccc(/C=N\NC(=O)C2CN(S(=O)(=O)c3ccccc3)CCN2S(=O)(=O)c2ccccc2)cc1 (stereo unspecified)	n	n	u	u	n	u
COc1ccc(NC(=O)CCN2C(=O)C3C4CCC(C4)C3C2=O)cc1 (stereo unspecified)	17	n	n	n	n	n
O=C(c1ccccc1)c1ccc(N2CCOCC2)cc1	x	x	x	x	n	n
Cc1nn(-c2ccccc2)c2nc(C(F)F)cc(C(F)F)c12	x	x	n	n	n	u
Cc1ccc(CN2CCC[C@]3(N[C@H](c4ccc(C)cc4)[C@@H]4C(=O)N(C)C(=O)[C@@H]43)C2=O)cc1	x	x	x	x	n	x
CCN1CCN(C(=O)c2ccc3c(c2)N(Cc2ccc(F)cc2)C(=O)c2ccccc2S3(=O)=O)CC1	x	x	x	x	n	x
Cc1ccc(S(=O)(=O)N2CCC(C(=O)OCC(=O)N3CCCCC3C)CC2)cc1C (stereo unspecified)	x	x	n	n	n	n[8.37 µM]
COc1ccc(OC)c(S(=O)(=O)N2CCN(c3ccccc3)CC2)c1	n	n	n	n	n	n
O=C(Nc1ccccc1-c1nnc(SCc2ccccc2)o1)c1ccccc1	n	n	u	u	n	u
COc1ccc(OC)c(-c2csc(N(CC3CCCO3)C(=O)Cc3ccccc3)n2)c1 (stereo unspecified)	n	n	1.9µM	u	u	n
Cc1ccc(N(CC(=O)Nc2ccc3c(c2)OCCO3)S(C)(=O)=O)cc1	54.0	59.7	n	n	n	n
C#CCOCCOCCOCCNc1nc(N2CCN(C(=O)CCCCCCCCCCNC(=O)[C@H](CCCCN)n3cc(CCO)nn3)CC2)nc(N2CCN(C(=O)CCCCCCCCCCNC(=O)[C@H](CCCCN)n3cc(CCCC(=O)O)nn3)CC2)n1	x	x	u	u	n	n
COc1cccc(-c2nnc(SCc3ccccn3)n2C)c1	17	n	x	n	n	n
Cc1ccsc1C(=O)OCC(=O)N1CCOCC1	35.0	72.6	n	n	n	n
Cc1ccccc1NC(=O)c1ccc2c(c1)C(=O)N(CC(C)C)C2=O	n	x	n	n	n	n
Cc1ccc(NC(=O)c2sc3nc(CCl)[nH]c(=O)c3c2C)c(C)c1	n	59	u	u	n	11µM
O=C(O)c1cccc(NC2=Nc3cccc4cccc2c34)c1	6.7	37.9	n	n	n	n
Cc1cccc(C)c1-n1ncc(C(=O)NCCCN2CCC(C)CC2)c1C1CCN(C(=O)OC(C)(C)C)CC1	x	x	x	x	n	x
c1ccc2c(C3=NNC(=NC4CCCCC4)SC3)c[nH]c2c1	36	n	15µM	u	n	n
CC1(C)CC(NC(=S)Nc2ccc([N+](=O)[O-])cc2)CC(C)(C)N1	n	n	n	u	n	u
Cc1oc2c(cc(NS(=O)(=O)c3ccc(Br)cc3)c3ccccc32)c1C(=O)OCc1ccccc1	x	x	x	x	n	x
CC(C)(C)c1ccc(-c2noc(CCC(=O)Nc3cccnc3)n2)cc1	n	n	n	n	-75	u
COc1ccc(C(=O)Nc2cccc(C(=O)N3CCCCC3)c2)cc1	n	n	u	u	n	x
O=C1NC[C@H](Cc2ccc(O)cc2)N(CCc2cc(C(F)(F)F)cc(C(F)(F)F)c2)C1=O	x	x	x	x	n	x
SMILES	CHX counter	Shiga inhibitor	Pf growth 96h	Pf growth 48h	HCMV inh	HCV inhibitor
Cc1cccc(NC(=O)CSc2nnc(-c3ccccc3)n2N)c1	n	n	n	n	n	n
CCOc1ccc(C(=O)Nc2nnc(NC(=S)Nc3ccccc3)s2)cc1	25.5	69.9	u	u	n	u
COc1ccccc1-c1cc2c(Nc3ccc4c(c3)OCCO4)nccc2n1C	x	x	x	x	-70.1	x
O=C(COC(=O)C1(c2ccc(F)cc2)CCCC1)N1CCN(C(=O)c2ccco2)CC1	n	n	u	u	-106	u
CCC(=O)c1ccc(OCC(O)CNCCc2ccc(Cl)cc2)cc1 (stereo unspecified)	n	n	u	12µM	n	n
O=C(N/N=C/C1CC=CCC1)c1ccc(O)cc1O (stereo unspecified)	71.4	n	n	n	n	n
N#C/C(=C\c1cc([N+](=O)[O-])c(N2CCOCC2)cc1N1CCOCC1)c1nc2ccccc2[nH]1	n	n	11.7µM	u	n	u
CSc1ccc(CN2CCN(Cc3ccccc3)C(CCO)C2)cc1 (stereo unspecified)	n	n	12µM	n	u	n
